Lamin A splicing: qHTS Assay for Modulators of Lamin A Splicing. AID 1487, 2009. HeLa LMNA splicing GFP/RFP minigene ratio, 48 h. actives 0.01% (n = 200,000). Potency, µM (highest dose often 46.1 µM), most hits filed as inhibitors; active = well fitted inhibition curve with a large enough effect in the signal ratio, with a control signal flat, not every such curve was filed as active; inconclusive = small, poorly fitted or top-dose-only effect, or effect the other way, or a change in a side signal; the % refers to the signal ratio
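S3 HeLa cells stably expressing lamin A-EGFP splicing minigene plus DsRed2, 600 cells/well, 48 h compound exposure at 37C. Laser-scanning cytometry; analysed as GFP (500-530 nm)/RFP (575-640 nm) total intensity ratio; 0.5% DMSO vehicle.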
HttQ103 aggreg: qHTS Multiplex Assay to Identify Dual Action Probes in a Cell Model of Huntington: Aggregate Formation (GFP); actives 1.1% (n = 220,000); AID 1688, 2009; Potency, µM (titrated, usually from 46.1 µM), usual class: inhibitors; PC12 HttQ103-GFP aggregates, Acumen cytometry, 40 h; note: nearly all actives have a fitted effect of over 60% in size
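Multiplexed with ATP-based cell death, this channel scores GFP aggregates in PC12 cells expressing inducible HTTex1-Q103-GFP. Induction used 100 nM tebufenozide; compounds were tested in concentration series.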
ALDH1A1 block: qHTS Assay for Inhibitors of Aldehyde Dehydrogenase 1 (ALDH1A1); Purified ALDH1A1, NADH fluorescence, propionaldehyde substrate; Potency, µM (top dose mostly 75.3 µM), most hits filed as inhibitors; actives 7.3% (n = 220,000); Aldehyde dehydrogenase 1A1 (Homo sapiens), P00352; active = well fitted inhibition curve with a large enough effect, not every such curve was filed as active; inconclusive = small, poorly fitted or top-dose-only effect, or another doubt; inactive = no such curve, though single readings can be large or run the other way
Target sequence (P00352 whole entry, looked up): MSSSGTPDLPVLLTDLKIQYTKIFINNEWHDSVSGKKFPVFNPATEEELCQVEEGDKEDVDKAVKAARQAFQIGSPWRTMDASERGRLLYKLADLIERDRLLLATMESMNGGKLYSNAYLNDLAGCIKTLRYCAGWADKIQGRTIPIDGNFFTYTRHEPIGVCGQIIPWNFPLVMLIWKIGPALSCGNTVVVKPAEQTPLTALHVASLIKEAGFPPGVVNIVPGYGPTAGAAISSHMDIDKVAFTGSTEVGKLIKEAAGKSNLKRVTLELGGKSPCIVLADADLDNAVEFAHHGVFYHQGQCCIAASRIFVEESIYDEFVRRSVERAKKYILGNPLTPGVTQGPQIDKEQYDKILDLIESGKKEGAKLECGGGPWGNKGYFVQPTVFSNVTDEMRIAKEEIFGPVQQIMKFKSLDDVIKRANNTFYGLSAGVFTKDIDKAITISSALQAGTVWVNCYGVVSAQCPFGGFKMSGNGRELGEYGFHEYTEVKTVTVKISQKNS
HPGD block: qHTS Assay for Inhibitors of HPGD (15-Hydroxyprostaglandin Dehydrogenase) | actives 4.3% (n = 150,000) | 15-hydroxyprostaglandin dehydrogenase [NAD(+)] (Homo sapiens), P15428 | AID 894, 2007 | purified HPGD, NADH fluorescence kinetic, PGE2 substrate | Potency, µM, hits mostly inhibitors; active = well fitted inhibition curve with a large enough effect, not every such curve was filed as active; inconclusive = small, poorly fitted or top-dose-only effect, or another doubt; inactive = no such curve, though single readings can be large or run the other way
Target sequence (P15428 whole entry, looked up): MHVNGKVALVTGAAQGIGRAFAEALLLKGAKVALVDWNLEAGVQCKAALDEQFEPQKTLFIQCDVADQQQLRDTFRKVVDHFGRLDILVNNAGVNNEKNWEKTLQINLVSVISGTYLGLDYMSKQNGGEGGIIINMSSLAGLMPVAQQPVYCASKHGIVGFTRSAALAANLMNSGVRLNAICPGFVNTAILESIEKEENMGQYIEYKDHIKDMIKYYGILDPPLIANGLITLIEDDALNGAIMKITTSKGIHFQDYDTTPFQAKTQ
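NADH formation kinetics: reaction with 30 uM PGE2 and 1 mM NAD+ (final), 20 nM enzyme, Tris-HCl pH 8 with Tween 20, after 15 min compound preincubation at room temperature. Fluorescence change, last versus first of five reads.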
HTT cytoprotect: qHTS Multiplex Assay to Identify Dual Action Probes in a Cell Model of Huntington: Cytoprotection (ATP); PC12 HTT-Q103 induced, cytoprotection, ATP luminescence, 40 h; Potency, µM (series often up to 56.4 µM), actives largely listed as activators; actives 0.14% (n = 230,000); note: nearly all actives have a fitted effect of over 45% in size
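PC12 cells stably carrying ecdysone-inducible Htt exon 1 (Q103)–GFP were induced with 100 nM tebufenozide (final) alongside library compounds in a dose series. Cytoprotection was scored as retained ATP by ATPlite luminescence.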
Hits are given with their value; - = inactive; ? = inconclusive; . = not tested or not shown; [ ] = dose if it differs, or a comment. Most compounds without a hit are left out; they make up all but 8.8% or so of the library. Unless noted, calls come from the whole dose curve; as a rule, active = well fitted curve in the direction sought with a large enough effect; inconclusive = small, poorly fitted or top-dose-only effect, or another doubt; inactive = no such curve, though single readings can be large; an effect the other way counts as inactive or inconclusive.

SMILES | Lamin A splicing | HttQ103 aggreg | ALDH1A1 block | HPGD block | HTT cytoprotect
CCOc1ccccc1Nc1cc(C)nc2nc(C)nn12 | - | - | - | 1.6µM | -
CC1(C)CC(=O)C2=C(C1)Nc1ncnn1C2c1cccs1 (stereo unspecified) | . | - | ? | . | -
N/C(=N\OC(=O)/C=C/c1ccccc1Cl)c1ccncc1 | . | - | 10µM | . | ?
Cc1cccn2c(CN(C)CC3Cc4ccccc4O3)c(C(=O)N3CCCCC3)nc12 (stereo unspecified) | . | -[9.22 µM] | ? | . | -[10 µM]
COC(=O)C1=C(C)N(Cc2ccccc2)C2=C(C(C)=O)C(c3ccccc3)[C@@](O)(C(=O)OC)C(=O)N2C1c1ccccc1 (stereo partly specified) | . | . | -[13.5 µM] | . | -[10 µM]
CCCCN(CC)S(=O)(=O)c1cccc2cccnc12 | . | . | . | . | -
CC(C)Oc1cccc(C(=O)NC(=S)Nc2ccccc2)c1 | ? | - | 10µM | - | .
CCOC(=O)CN1C(=O)C(=O)c2cccc(C)c21 | - | ? | 0.025µM | - | -[10 µM]
COc1cc(C2CC(=O)N(c3ccc(C)cc3)C(=O)C2)cc(OC)c1OC | . | -[9.22 µM] | . | . | -[10 µM]
Cc1ccc(OCCCN2C(=O)C(=O)c3cc(C)ccc32)cc1 | . | -[9.22 µM] | 0.1µM | . | -[10 µM]
O=C(CSc1ccncc1)Nc1ccc(S(=O)(=O)Nc2nccs2)cc1 | - | - | 10µM | . | -
CC1=NOC(=O)/C1=C\c1ccc(-c2ccc(Br)cc2)o1 | . | - | 10µM | . | -
Cc1oc(-c2ccccc2Cl)nc1Cn1c(SCc2cccc(F)c2)nc2cccnc21 | - | . | . | . | .
CC(=O)OCC1OC(C#CC2=CCCCC2)C=CC1OC(C)=O (stereo unspecified) | . | . | ? | . | -[10 µM]
Cc1ccc(-c2n[nH]c(=S)n2/N=C/c2ccc(C)o2)cc1 | - | - | ? | 13µM | -[10 µM]
COc1ccc(S(=O)(=O)N2CCN(c3cc(-c4ccccc4)nc4ncnn34)CC2)cc1 | ? | 12.6µM | ? | ? | -[10 µM]
CCCCC(CC)CNCC(CC)CCCC (stereo unspecified) | . | . | 25µM | - | -
CCN(CC)P(=O)(Nc1ccc(C)cc1Br)c1ccc(N(C)C)cc1NC(=O)c1ccco1 (stereo unspecified) | - | 35µM | ? | . | -
Fc1ccc(-c2nnc3sc(C4COc5ccccc5O4)nn23)cc1 (stereo unspecified) | ? | - | - | 28.2µM | -[0.074 µM]
CSc1ncccc1C(=O)OCc1ccccc1Cl | - | ? | ? | . | -
O=C(CCc1nnc(CCC2CCCCC2)o1)NCCc1cccnc1 | ? | -[9.22 µM] | - | . | -[10 µM]
CCN(C(=O)Cn1c(=O)n(CC2CCC(C(=O)NC)CC2)c(=O)c2sccc21)c1ccccc1 (stereo unspecified) | - | . | . | . | .
CC(C)(C)c1ccc(S(=O)(=O)N(CCCN2CCOCC2)Cc2cccs2)cc1 | ? | - | - | 25.1µM | .
NNC(=S)Nc1ccc(S(=O)(=O)N2CCOCC2)cc1 | . | -[9.22 µM] | . | . | -[10 µM]
COc1ccc(-c2coc3cc(O)cc(O)c3c2=O)cc1 | ? | - | - | - | -[1.9 µM]
SMILES | Lamin A splicing | HttQ103 aggreg | ALDH1A1 block | HPGD block | HTT cytoprotect
COc1ccc(-c2ccc(=O)n(CC(=O)Nc3cc(OC)ccc3OC)n2)cc1 | - | . | . | . | .
O=c1ccn(-c2cccc(C(F)(F)F)c2)nc1-c1ccn(-c2cccc(Cl)c2)n1 | - | - | - | - | -
CN(C)S(=O)(=O)Nc1ccccc1C(N)=O | - | 3.55µM | ? | ? | -
Cc1cc(C(=O)NC(CC(C)C)C(=O)O)cc(C)c1[N+](=O)[O-] (stereo unspecified) | - | - | 7.08µM | - | -[10 µM]
O=C(c1cccc([N+](=O)[O-])c1)N1CCOCC1 | - | - | - | - | -[10 µM]
COC(=O)NC(/C=C/c1ccccc1)C(C(C)=O)C(=O)OC (stereo unspecified) | . | . | - | - | -
CCCCCN1C(C)=CC(=C(C#N)C#N)C=C1C | - | - | ? | . | -
Oc1ccc(C2C(c3ccccc3)=NN=C(c3ccccc3F)N2O)c(O)c1 (stereo unspecified) | ? | - | 8.9µM | - | .
C/C(=N/NC(=O)c1cc(O)c(O)c(O)c1)c1ccc([N+](=O)[O-])cc1 | . | - | 25µM | . | .
COC(=O)/C=C1\S/C(=N/NC(=O)c2ccccc2)NC1=O | - | - | ? | - | -
O=C(COC(=O)CCC(=O)c1ccc(F)cc1)Nc1ccc(N2CCOCC2)cc1 | - | - | - | 18µM | -[10 µM]
O=C(NCCCO)/C(=C\c1cn(-c2ccccc2)nc1-c1cccnc1)NC(=O)c1ccccc1 | - | - | 1.8µM | - | -[10 µM]
CCc1ccccc1NC(=O)c1ccc(-n2c(C)ccc2C)cc1 | ? | - | - | 15.8µM | -
Cn1c(=O)c2c(ncn2CC(=O)OCC(=O)Nc2cc(Cl)ccc2Cl)n(C)c1=O | - | - | - | - | -[10 µM]
COc1ccccc1NC(=S)NCCc1ccc(S(N)(=O)=O)cc1 | . | -[9.22 µM] | ? | . | -[10 µM]
O=C(NCCSCc1ccco1)Nc1ccc(Cl)cc1 | - | - | ? | - | -
N#C/C(=C\c1ccc(OCc2ccc(C(=O)O)cc2)cc1)C(=O)N1CCOCC1 | - | - | - | 14µM | -[10 µM]
CC(C)(C)c1nc(NCCN2CCOCC2)c2nnn(Cc3ccccc3Cl)c2n1 | ? | - | ? | - | -
CC(C)Cn1nnnc1S(=O)(=O)CCc1ccccc1 | . | . | - | - | ?
O=C(c1cc2c(s1)CCCC2)N1CCN(c2ccccc2)CC1 | . | - | 22µM | . | -
O=C(O)c1ccc(NS(=O)(=O)c2cccc3ccccc23)cc1 | . | . | - | - | .
O=C1C(CCCNC(=S)NCc2ccccc2)NC(=S)N1Cc1ccccc1 (stereo unspecified) | - | - | 32µM | ? | -[10 µM]
COc1ccc(C(O)(CCc2ccccc2)CCN2CCCCC2)cc1 (stereo unspecified) | . | - | 2.2µM | . | -
NC(N)=N/N=C(/c1ccccc1)c1ccc(O)cc1O | . | . | -[13.5 µM] | - | -[10 µM]
N#CC1=C(N)NC(SCC(=O)O)=C(C#N)C12CCCC2 | - | - | 5.62µM | 12.6µM | -
SMILES | Lamin A splicing | HttQ103 aggreg | ALDH1A1 block | HPGD block | HTT cytoprotect
O=C(CSc1nc2c(sc3ccccc32)c(=O)n1-c1ccccc1)NCc1ccco1 | ? | - | 11µM | - | -[10 µM]
COc1cccc(-c2ccc3ncnc(NCc4ccc(OC)cc4OC)c3c2)c1 | ? | . | ? | . | -
Cn1c(-c2ccc(F)cc2)cnc1NCc1cc2c(cc1[N+](=O)[O-])OCO2 | - | - | - | - | -[10 µM]
CSc1ncccc1C(=O)NCc1ccc(C)cc1 | - | - | - | 14.1µM | -[10 µM]
CCC(Oc1ccccc1-c1nnc(-c2ccccc2)o1)C(=O)Nc1ccc(C(C)=O)cc1 (stereo unspecified) | - | . | . | . | .
Cn1c(Cc2ccccc2)nnc1SCC(=O)Nc1ccccc1N1CCOCC1 | - | - | - | - | -

Screening results (PubChem BioAssay)
